Experimental data reported in PubChem BioAssay (NCATS).
Inconclusive results are not listed. A call without a number means that no potency is given here. Activity calls are given as the source filed them. The call rests on the fitted dose curve; in most records, active means well fitted inhibition curve with a large enough effect; inconclusive means small, poorly fitted or top-dose-only effect; inactive means flat fitted curve, though single readings scatter.

target: Ubiquitin carboxyl-terminal hydrolase 1 (Homo sapiens) (UniProt O94782); assay: Inhibitors of USP1/UAF1: Pilot qHTS (AID 504865); conditions: purified USP1/UAF1, Ub-rhodamine cleavage fluorescence; series mostly up to 114 µM; further: nearly all actives have a fitted effect of over 35% in size
Sequence (O94782 whole entry, looked up): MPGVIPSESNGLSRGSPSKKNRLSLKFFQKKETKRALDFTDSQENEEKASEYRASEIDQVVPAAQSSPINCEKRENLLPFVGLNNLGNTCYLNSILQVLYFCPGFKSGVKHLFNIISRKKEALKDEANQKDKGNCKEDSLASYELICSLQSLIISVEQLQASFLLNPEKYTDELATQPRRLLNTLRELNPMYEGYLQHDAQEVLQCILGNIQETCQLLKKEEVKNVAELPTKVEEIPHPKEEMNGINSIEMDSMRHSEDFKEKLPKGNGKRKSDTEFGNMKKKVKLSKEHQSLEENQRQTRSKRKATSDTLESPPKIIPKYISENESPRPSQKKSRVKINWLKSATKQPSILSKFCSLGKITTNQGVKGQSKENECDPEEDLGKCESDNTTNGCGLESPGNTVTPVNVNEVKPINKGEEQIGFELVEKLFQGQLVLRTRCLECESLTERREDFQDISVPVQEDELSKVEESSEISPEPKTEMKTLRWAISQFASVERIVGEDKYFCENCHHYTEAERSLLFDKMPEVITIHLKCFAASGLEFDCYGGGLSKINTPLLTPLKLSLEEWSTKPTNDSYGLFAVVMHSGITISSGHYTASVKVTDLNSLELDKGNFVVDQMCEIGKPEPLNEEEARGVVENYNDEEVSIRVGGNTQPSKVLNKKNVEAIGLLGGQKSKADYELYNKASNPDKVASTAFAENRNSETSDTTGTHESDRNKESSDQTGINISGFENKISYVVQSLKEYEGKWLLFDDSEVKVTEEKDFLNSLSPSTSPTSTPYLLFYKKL
Source text: Deubiquitinating enzymes (DUBs) are a class of enzymes that can cleave isopeptide bond formed between the C-terminal carboxylate of ubiquitin and a lysine side-chain amino group on the target protein. Among them, ubiquitin specific proteases (USPs) constitute the largest DUB family. Human USPs are emerging as promising targets for pharmacological intervention because of their connection to a number of human diseases, including prostate, colon and breast cancer (1, 2), pediatric acute lymphoblastic leukemia (3), and familial cylindromatosis (4). The advantage of inhibiting USPs lies in the potential specificity of therapeutic intervention that can lead to better efficacy and reduce nonspecific side effects.
In a collaboration between the University of Delaware and the NIH Chemical Genomics Center, a high-throughput screen assay was developed to screen for USP1/UAF1 inhibitors. This miniaturized assay has a fluorescent read-out and is used to screen the NIH Molecular Libraries Small Molecule Repository (MLSMR) in order to identify a small molecule that inhibits USP1.
NIH Chemical Genomics Center [NCGC]
NIH Molecular Libraries Probe Centers Network [MLPCN]
Assay Submitter (PI): Zhihao Zhuang, University of Delaware
1. Priolo, C., et al. (2006) The isopeptidase USP2a protects human prostate cancer from apoptosis. Cancer Res 66, 8625-8632
2. Popov, N., et al. (2007) The ubiquitin-specific protease USP28 is required for MYC stability. Nat Cell Biol 9, 765-774
3. De Pitta, C., et al. (2005) A leukemia-enriched cDNA microarray platform identifies new transcripts with relevance to the biology of pediatric acute lymphoblastic leukemia. Haematologica 90, 890-898
4. Kovalenko, A., et al. (2003) The tumour suppressor CYLD negatively regulates NF-kappaB signalling by deubiquitination. Nature 424, 801-805
3 microliters of reagents (buffer in columns 3 and 4 as negative control and 1nM USP1/UAF1 complex in columns 1, 2, and 5-48) are dispensed into Greiner black solid bottom 1536-well assay plates. Compounds are then transferred via Kalypsys pin tool equipped with 1536-pin array (10nl slotted pins, V&P Scientific, San Diego, CA). Following an incubation step of 15 min at room temperature, 1ul of Ub-Rho substrate (150nM final concentration) is added to initiate the reaction. The plates are immediately centrifuged at 1000 rpm for 15 seconds, and subsequently transferred to a ViewLux high-throughput CCD imager (PerkinElmer) wherein kinetic measurements of fluorescence are acquired using 480 nm excitation/540 nm emission filter set (6 reads every 60 seconds, see Table 1). All reagents are diluted in an assay buffer consisting of 50mM HEPES (pH 7.8), 0.5mM EDTA, 0.1 mg/ml BSA, 1mM TCEP, and 0.01% Tween-20.
Potency means the concentration at half of the fitted maximal effect.

Row | Compound | Potency
1 | O=C1CCc2cc(OCCCCc3nnnn3C3CCCCC3)ccc2N1 | inactive
2 | CCOC(=O)C1=C[C@@]2(CC)CCCN3CCc4c(n1c1ccccc41)[C@H]32 | inactive
3 | N[C@@H]1CONC1=O | inactive
4 | NCCCC(N)(C(=O)O)C(F)F (stereo not given) | inactive
5 | O=C(Nc1nc2ccccc2n1CCN1CCOCC1)c1cccc([N+](=O)[O-])c1 | inactive
6 | Cc1oncc1C(=O)Nc1ccc(C(F)(F)F)cc1 | inactive
7 | Oc1ccc(C2CNCCc3c2cc(O)c(O)c3Cl)cc1 (stereo not given) | inactive
8 | Nc1nc2c(ncn2COCCO)c(=O)[nH]1 | inactive
10 | CCn1cc(C(=O)O)c(=O)c2cc(F)c(N3CCNC(C)C3)c(F)c21 (stereo not given) | inactive
11 | CCCC(CCC)C(=O)O | inactive
12 | CC(C)C[C@H](NC(=O)[C@@H](O)[C@H](N)Cc1ccccc1)C(=O)O | inactive
13 | O=NN(CCCl)C(=O)NCCCl | inactive
14 | COc1ccc2nc(S(=O)Cc3ncc(C)c(OC)c3C)[nH]c2c1 (stereo not given) | inactive
15 | NCCc1ccc(O)c(O)c1 | inactive
16 | Cc1[nH]c(=O)c(C#N)cc1-c1ccc2nccn2c1 | inactive
17 | CCc1ccc(CCOc2ccc(CC3SC(=O)NC3=O)cc2)nc1 (stereo not given) | inactive
18 | Nc1nc2ccc(OC(F)(F)F)cc2s1 | inactive
19 | NC(N)=NC(=O)c1nc(Cl)c(N)nc1N | inactive
20 | Cc1cn[nH]c1 | inactive

Row | Compound | Potency
21 | O=c1[nH]cnc2[nH]ncc12 | inactive
22 | NS(=O)(=O)c1cc2c(cc1Cl)NC=NS2(=O)=O | inactive
23 | CCCc1nn(C)c2c(=O)[nH]c(-c3cc(S(=O)(=O)N4CCN(C)CC4)ccc3OCC)nc12 | inactive
24 | Cc1ccc2c(c1)C(=O)[C@@]1(O)CCN(c3ccccc3)C1=N2 | inactive
25 | CN1CCN(CCCN2c3ccccc3Sc3ccc(C(F)(F)F)cc32)CC1 | 50.1 µM (active)
26 | CCCc1nc2c(C)cc(-c3nc4ccccc4n3C)cc2n1Cc1ccc(-c2ccccc2C(=O)O)cc1 | 50.1 µM (active)
27 | NC[C@H](O)c1ccc(O)c(O)c1 | inactive
28 | Nc1ccc(S(=O)(=O)Nc2ccnn2-c2ccccc2)cc1 | inactive
29 | CCC(C)N(C)C(=O)c1cc2ccccc2c(-c2ccccc2Cl)n1 (stereo not given) | inactive
30 | CC(C)NCC(O)COc1ccc(COCCOC(C)C)cc1 (stereo not given) | inactive
31 | CCCCNc1cc(C(=O)O)cc(S(N)(=O)=O)c1Oc1ccccc1 | inactive
32 | O=C1CCC(N2C(=O)c3ccccc3C2=O)C(=O)N1 (stereo not given) | inactive
33 | C[C@]12CCC(=O)C=C1CC[C@@H]1[C@@H]2[C@@H](O)C[C@@]2(C)[C@H]1CC[C@]2(O)C(=O)CO | inactive
34 | C1COC(NC(C2CC2)C2CC2)=N1 | inactive
35 | CCN(CC)CCCC(C)Nc1ccnc2cc(Cl)ccc12 (stereo not given) | inactive
36 | Cc1ccc(N(CC2=NCCN2)c2cccc(O)c2)cc1 | inactive
37 | Clc1cccc(Cl)c1NC1=NCCN1 | inactive
38 | NNCCc1ccccc1 | inactive
39 | CC(C)(C)NCC(O)c1ccc(O)c(CO)c1 (stereo not given) | inactive
40 | CC(c1cc2ccccc2s1)N(O)C(N)=O (stereo not given) | inactive
